Test results reported in PubChem BioAssay AID602229 (The Scripps Research Institute Molecular Screening Center, 2012).
Out of some 360,000 compounds screened, about 1,300 (0.36%) were called active.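 Rule for the calls: active = inhibition above the mean of all tested compounds plus 3 SD (cut at about 70% in these data); inactive = the rest.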 Many of the other results were omitted from the sample, so actives are more common in it than they were.

Target: Photoreceptor-specific nuclear receptor (Homo sapiens) (UniProt Q9Y5X4)
Sequence (Q9Y5X4 whole entry, looked up, the tested form may be a part): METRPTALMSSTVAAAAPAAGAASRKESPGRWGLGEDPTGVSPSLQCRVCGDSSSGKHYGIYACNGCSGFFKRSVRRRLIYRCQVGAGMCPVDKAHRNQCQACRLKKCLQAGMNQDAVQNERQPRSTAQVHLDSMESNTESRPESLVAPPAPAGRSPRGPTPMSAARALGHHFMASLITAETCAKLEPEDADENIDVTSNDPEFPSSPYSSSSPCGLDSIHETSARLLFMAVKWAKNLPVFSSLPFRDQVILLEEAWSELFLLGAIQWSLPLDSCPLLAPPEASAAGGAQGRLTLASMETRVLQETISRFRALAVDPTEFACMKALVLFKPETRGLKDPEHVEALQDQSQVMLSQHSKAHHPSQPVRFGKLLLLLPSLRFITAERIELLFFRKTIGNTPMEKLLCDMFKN
Assay: NR2E3 agonists in two-hybrid cells, primary screen, cell-based, luminescence, CHO-S, Gal4-NCOR/VP16-NR2E3 (AID 602229);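 note: 0% = DMSO with NR2E3 transfected cells and 100% = cells lacking NR2E3 construct; higher means lower luciferase signal from less NR2E3 corepressor binding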
Details: luciferase, at 3.98 µM, stronger effect = higher value

Inhibition of corepressor binding, inactive:
CCN(CC)S(=O)(=O)c1ccc(N(C)Cc2cccc(OC)c2OC)nc1 2.59%, CCn1cc(C(=O)N[C@@H](C)C(=O)NCCO)c(=O)c2cc3c(cc21)OCO3 -12.3%, COc1ccccc1CCCNC(=O)C1CCC(=O)N(CCN2CCOCC2)C1 (stereo unspecified) -8.73%, CC(C)OC(=O)c1ccc(NCc2cc(O)ccc2O)cc1Cl -8.58%, CCCc1nc2sc3c(c2c(=O)n1NC(=O)CCCl)CCCC3 2.18%, CCCCC[C@@H]1C=C(C(=O)O)[C@H](c2ccc(C#N)cc2)N1S(=O)(=O)c1ccc(C)cc1 -8.3%, CCOC(=O)c1sc(C)c2c1NC(C)(c1cccc3ccccc13)NC2=O (stereo unspecified) -1.53%, CN(C)c1ccc(NC(=O)CSc2n[nH]c(-c3ccco3)n2)cc1 -21.3%, CC1(C)O[C@@H]2CC3C4C[C@H](F)C5=CC(=O)C=CC5(C)C4C(O)CC3(C)[C@]2(C(=O)CO)O1 (stereo partly specified) 7.42%, COc1ccc2nc(-c3ccccn3)ccc2c1 -147%, Cc1ccc(NS(=O)(=O)c2ccc3c(c2)n(C)c(=O)c(=O)n3C)c(C)c1 10.7%, COc1ccc(C(=O)OCC(=O)Nc2cc(C)on2)cc1F 20.3%, CCOC(=O)c1cnc2ccc(F)cc2c1Nc1ccc2c(c1)OCCO2 -13.2%, CC(/C=C/c1ccco1)=N/NC(=O)C1COc2ccccc2O1 (stereo unspecified) -22.3%, Cc1ccnc2nc(C(=O)Nc3nnc(-c4ccccc4)o3)nn12 0.21%, S=C(NN=Cc1ccccn1)Nc1ccccn1 52.5%, O[C@@H]1C[C@H](c2ccccc2)N(Cc2cccs2)C[C@H]1n1cc(C2CC2)nn1 5.46%, COc1ccc(S(=O)(=O)N2CCN(c3ncnc4c(-c5ccccc5)nsc34)CC2)cc1 -27.3%, Cc1[nH]n(C(N)=S)c(=O)c1N=Nc1ccc(Cl)cc1Cl -3.9%, CC(C)C1Nc2c(C(=O)O)cccc2C(Nc2ccccc2C(=O)O)C1(C)C (stereo unspecified) 6.02%, COC(=O)c1ccc(C(=O)NC2CC(C)(C)Cc3c2cnn3-c2ccc(F)cc2)nc1 (stereo unspecified) -87.5%, COc1cc(OC)cc(C2=Cc3ccccc3C(CC(=O)c3ccco3)N2c2ccc(-c3cnc(OC)nc3)cc2)c1 (stereo unspecified) -30.9%, CN(C)c1ccc(NC(=S)N(CCc2ccccc2)C2CC(=O)N(c3c(Cl)cccc3Cl)C2=O)cc1 (stereo unspecified) 0.55%, Cc1nc2ccccc2c(C(=O)O)c1-c1ccccn1 -21.4%, Cc1ccc(OCc2nnc(SC3CCc4ccccc4C3=O)n2C)cc1 (stereo unspecified) -9.34%, COC(=O)C1C(=O)c2c([nH]c(C(=O)OCCSC)c2C)CC1C (stereo unspecified) -86.8%, COc1ccc(S(=O)(=O)N2CCc3ccccc32)cc1C(=O)Nc1cc(S(C)(=O)=O)ccc1Cl -23.6%, CCCOc1ccc(Cc2c(O)nc(SC)[nH]c2=O)cc1C -21.5%, CC(C)N(Cc1nnc(-c2ccc(Cl)cc2)o1)C(=O)C1=COCCO1 -16.3%, Cc1ccc(NC(=O)C(C)OC(=O)Cc2c[nH]c3ccccc23)cc1S(=O)(=O)N1CCOCC1 (stereo unspecified) 20.8%, COc1ccc(S(=O)(=O)N2CCCC2)c(C)c1C -29.4%, Cc1sc2ncnc(SCC(=O)NC3CCS(=O)(=O)C3)c2c1C (stereo unspecified) 11.1%, COc1ccc(C(C(=O)NCC2CCCO2)N(C(=O)Cn2nnc3ccccc32)c2ccc(NC(C)=O)cc2)cc1OC (stereo unspecified) -35.2%, CN(CC(=O)Nc1cccc(F)c1)C(=O)C1=COCCO1 -5.12%, NC(=S)c1ccc(C(N)=S)o1 -5.1%, CCOC(=O)C(CO)NC(=O)C1(NC(C)=O)CCCC1 (stereo unspecified) -34.7%, O=C(Nc1cc(-c2ccccc2)nn1-c1ccccc1F)c1ccc([N+](=O)[O-])cc1 7.55%, CCN(Cc1ccccc1)S(=O)(=O)c1cc2c3c(c1)CCN3C(=O)CC2 13.4%, CC(C(=O)N1CCOCC1)N1c2cccc3cccc(c23)S1(=O)=O (stereo unspecified) -0.03%, OC(c1ccc(F)cc1)c1ncc(-c2cccc(C(F)(F)F)c2)[nH]1 (stereo unspecified) 30.1%, O=C(Nc1ccccn1)C1CCN(S(=O)(=O)c2ccc3c(c2)OCCO3)CC1 -51.8%, O=C(CN1CCN(S(=O)(=O)c2ccc(Br)cc2)CC1)Nc1ccccc1C(=O)c1ccccc1 3.01%, Cc1cc(C(=O)OCC(=O)Nc2ccccc2Cl)c(C)o1 -11.3%, COC(=O)[C@]1(S(=O)(=O)c2ccccc2)C[C@@H]2ON=C(c3ccc(OC)cc3)[C@@H]2C1 -7.87%, O=C(NCc1ccc(F)cc1F)[C@@H]1CCCN1C(=O)[C@@H]1CCCN1C(=O)c1cccc(Cl)c1 4.78%, O=C(CN1CCSCC1)N/N=C/c1ccc(F)cc1F -6.92%, Cc1nc2c(OCc3ccc(Cl)cc3)cccn2c1N(C)Cc1cccs1 -14.4%, O=C(/C=C/c1ccc(F)cc1)NC(=S)NNC(=O)c1cccnc1 -36.2%, C=C(Br)CN1CCN(CC(=C)Br)CC1 -7.79%, CS(=O)(=O)Nc1ccccc1N=C(c1ccccc1)c1ccccc1 7.7%, COc1ccc(OC)c(NC(=O)CN(C)CCOc2ccc(Br)cc2)c1 7.2%, CNC(=O)C1CCN(S(=O)(=O)c2c(C)noc2/C=C/c2cccc(C)c2)CC1 -10.5%, COC(=O)c1sccc1NS(=O)(=O)c1ccc(F)cc1F -9.53%, Cc1ccc(S(=O)(=O)N2CCN(C(=O)Cc3sc(C)nc3-c3ccc(F)cc3)CC2)c(C)c1 -15.2%, COc1cc(OC)cc(C(=O)NC(=S)N2CCN(c3ccc(C(F)(F)F)cc3[N+](=O)[O-])CC2)c1 -27.8%, CCCOc1ccc(CN(CCO)CCO)cc1C(=O)OC 5.92%, CCOC(=O)C1=C(CNC2CCCCC2)NC(=O)NC1c1cc(C)ccc1C (stereo unspecified) -26.1%, N#CC1=C(N)Oc2[nH]c(=S)[nH]c(=O)c2C12C(=O)Nc1ccccc12 (stereo unspecified) -7.36%, CCCOC(=O)c1[nH]c2c(c1C)C(=O)CC(c1cccs1)C2 (stereo unspecified) 2.46%, COc1cc(C2/C(=C(\O)c3ccc4c(c3)CC(C)O4)C(=O)C(=O)N2c2nnc(C)s2)cc(OC)c1OC (stereo unspecified) -19.5%, COc1ccccc1CNc1nc(Nc2ccccc2Cl)c2sccc2n1 64.7%, Cc1nc(-c2ccc(F)cc2)c(CC(=O)N2CCN(S(=O)(=O)c3ccc(F)cc3)CC2)s1 -1.49%, CCOC(=O)C1CCN(S(=O)(=O)c2c(C)noc2C)CC1 -11.3%, COc1cccc(CNC(C)C(=O)Nc2ccc(S(=O)(=O)N3CCCC3)cc2)c1 (stereo unspecified) 3.95%, CC1(C)OC(=O)C2=C(CC(c3ccccc3)OC2CCc2ccccc2)O1 (stereo unspecified) -2.84%, Cc1ccc(CN(N=Nc2nonc2N)c2nonc2N)c(C)c1 -19.7%, O=C(Nn1cnc2ccccc2c1=O)c1ccc([N+](=O)[O-])cc1Cl -16.8%, COC(=O)c1ccc2c(c1)S(=O)(=O)NC2C (stereo unspecified) 1.74%, Cc1nnc(SCC(=O)Nc2ncc3c(n2)CC(C)(C)CC3=O)s1 -5.27%, CC(C)c1ccc(S(=O)(=O)N2CCN(C(C)C(=O)NC3CCCC3)CC2)cc1 (stereo unspecified) -5.61%, O=C(c1ccco1)N1CCN(CC(=O)N(C2CCCCC2)C2CCS(=O)(=O)C2)CC1 (stereo unspecified) -15.5%, CCCc1cc(=O)n2[nH]c(C)c(-c3ccc(Cl)cc3)c2n1 43.4%, CC(C)(C)C(=O)COC(=O)c1cc(S(=O)(=O)N2CCCCC2)ccc1N1CCOCC1 -9.47%

Inhibition of corepressor binding, active:
Oc1ccc(Br)cc1/C=N/Nc1ccccn1 87.1%, COCCNc1nc(-n2nc(C)cc2C)nc2sc3c(c12)CCCC3 91.3%, CCOC(=O)N1CCN(C(=O)C2CCN(c3ncnc4c3sc3cccc(F)c34)CC2)CC1 78.5%, CCCCCCCCn1c2c(c(=N)c3c1CCC3)CCCC2 92%, CC(C)N=C1CCCC1C(=S)SSC(=S)C1CCCC1=NC(C)C (stereo unspecified) 82.3%, COc1ccc(S(=O)(=O)N2CCN(C(C)C(=O)Nc3ccc(C(C)C)cc3)CC2)cc1 (stereo unspecified) 94.6%, COc1ccc(NC(=O)/C(Cl)=C(/Cl)S(=O)Cc2ccc(C)cc2)cn1 (stereo unspecified) 84.1%, CCOc1ccc(S(=O)(=O)N2CCCCCC2)c2ccccc12 75.7%, COc1cccc(CNc2nc(NCc3cccs3)nc3ccsc23)c1 88.5%, O=C(OC12CC3CC(CC(C3)C1)C2)c1ccc(NCc2cc(O)ccc2O)cc1 91.5%, C=CCC1(CC=C)CCCN1C(=O)c1cc(COc2ccc(-n3cncn3)cc2)on1 106%, C=CCn1c(C)cc(C2=NNC(=NCC)SC2)c1C 89.3%, CC(C)(C)Nc1nc(-c2ccccn2)nc2ccccc12 98.8%, Cc1ccc(NC(=O)CN(C)CC(=O)Nc2cccc(F)c2)cc1[N+](=O)[O-] 84.2%, Cn1nccc1C(=O)NC1CCCc2c1cnn2-c1ccc(F)cc1F (stereo unspecified) 107%, COc1ccc(Nc2ncnc3ccc(Br)cc23)c(OC)c1 85.3%, O=C(Nc1ccccc1Cl)/C(Cl)=C(\Cl)S(=O)c1ccccc1 (stereo unspecified) 90.4%, CN(Cc1cn(Cc2ccc(C(F)(F)F)cc2)nn1)C1CN(Cc2cn(Cc3ccc(C(F)(F)F)cc3)nn2)S(=O)(=O)C1 (stereo unspecified) 86%
